Test results published in publication PMC11006913.

Experiments:
Assay in all cases: PBM; 200 nM protein, PBS
Conditions in all cases: dsDNA, one strand shown
HOXB9 [1] = biological target: HOXB9 (Homo sapiens, UniProt P17482 171-250, T197M)
HOXC9 [2] = biological target: HOXC9 (Homo sapiens, UniProt P31274 178-260, K195R)
HOXB9 [3] = biological target: HOXB9 (Homo sapiens, UniProt P17482 171-250)
HOXC9 [4] = biological target: HOXC9 (Homo sapiens, UniProt P31274 178-260)
ALX1 [5] = biological target: ALX1 (Homo sapiens, UniProt Q15699 118-204, L144V)
HOXD13 [6] = biological target: HOXD13 (Homo sapiens, UniProt P35453 263-343, T313R)
HOXC9 [7] = biological target: HOXC9 (Homo sapiens, UniProt P31274 178-260, R193K)
ALX1 [8] = biological target: ALX1 (Homo sapiens, UniProt Q15699 118-204, L144R)
HOXD13 [9] = biological target: HOXD13 (Homo sapiens, UniProt P35453 263-343)
HOXC10 [10] = biological target: HOXC10 (Homo sapiens, UniProt Q9NYD6 254-340, K271E)
HOXD13 [11] = biological target: HOXD13 (Homo sapiens, UniProt P35453 263-343, T313A)
HOXB9 [12] = biological target: HOXB9 (Homo sapiens, UniProt P17482 171-250, R186Q)
HOXC9 [13] = biological target: HOXC9 (Homo sapiens, UniProt P31274 178-260, R222W)
ALX1 [14] = biological target: ALX1 (Homo sapiens, UniProt Q15699 118-204)
HOXC10 [15] = biological target: HOXC10 (Homo sapiens, UniProt Q9NYD6 254-340)
Sequence of HOXC10 (Homo sapiens, UniProt Q9NYD6 254-340) (Q9NYD6 254-340): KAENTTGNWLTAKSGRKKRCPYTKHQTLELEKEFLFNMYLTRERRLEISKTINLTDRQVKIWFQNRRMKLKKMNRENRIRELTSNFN

Sequence of HOXC9 (Homo sapiens, UniProt P31274 178-260, K195R) (P31274 178-260 K195R): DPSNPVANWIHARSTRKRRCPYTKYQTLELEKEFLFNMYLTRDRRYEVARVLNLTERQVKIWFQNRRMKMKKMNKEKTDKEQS
Sequence of HOXC9 (Homo sapiens, UniProt P31274 178-260, R222W) (P31274 178-260 R222W): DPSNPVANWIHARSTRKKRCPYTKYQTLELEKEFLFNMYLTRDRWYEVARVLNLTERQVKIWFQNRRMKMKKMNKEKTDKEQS
Sequence of HOXC9 (Homo sapiens, UniProt P31274 178-260) (P31274 178-260): as the sequence (P31274 178-260 R222W) above, with W45R counted along it
Sequence of HOXC10 (Homo sapiens, UniProt Q9NYD6 254-340, K271E) (Q9NYD6 254-340 K271E): as the sequence (Q9NYD6 254-340) above, with K18E counted along it
Sequence of HOXD13 (Homo sapiens, UniProt P35453 263-343, T313A) (P35453 263-343 T313A): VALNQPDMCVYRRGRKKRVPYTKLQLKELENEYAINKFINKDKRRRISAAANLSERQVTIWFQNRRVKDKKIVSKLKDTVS
Sequence of HOXC9 (Homo sapiens, UniProt P31274 178-260, R193K) (P31274 178-260 R193K): as the sequence (P31274 178-260 R222W) above, with R16K, W45R counted along it
Sequence of HOXD13 (Homo sapiens, UniProt P35453 263-343) (P35453 263-343): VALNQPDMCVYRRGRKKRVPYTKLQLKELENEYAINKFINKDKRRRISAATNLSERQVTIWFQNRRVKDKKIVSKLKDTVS
Sequence of HOXB9 (Homo sapiens, UniProt P17482 171-250, R186Q) (P17482 171-250 R186Q): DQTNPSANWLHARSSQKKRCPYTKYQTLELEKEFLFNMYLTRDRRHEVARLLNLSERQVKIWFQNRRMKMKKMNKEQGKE
Sequence of HOXD13 (Homo sapiens, UniProt P35453 263-343, T313R) (P35453 263-343 T313R): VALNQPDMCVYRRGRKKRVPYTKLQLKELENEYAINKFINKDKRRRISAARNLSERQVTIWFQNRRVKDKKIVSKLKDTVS
Sequence of HOXB9 (Homo sapiens, UniProt P17482 171-250, T197M) (P17482 171-250 T197M): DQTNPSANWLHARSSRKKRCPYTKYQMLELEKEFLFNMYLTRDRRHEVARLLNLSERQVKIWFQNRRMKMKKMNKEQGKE
Sequence of HOXB9 (Homo sapiens, UniProt P17482 171-250) (P17482 171-250): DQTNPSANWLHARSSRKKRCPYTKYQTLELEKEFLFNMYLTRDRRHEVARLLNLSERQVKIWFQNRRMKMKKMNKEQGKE
Sequence of ALX1 (Homo sapiens, UniProt Q15699 118-204) (Q15699 118-204): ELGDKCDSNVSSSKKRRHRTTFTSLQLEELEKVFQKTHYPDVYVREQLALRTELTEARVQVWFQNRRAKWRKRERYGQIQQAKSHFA
Sequence of ALX1 (Homo sapiens, UniProt Q15699 118-204, L144R) (Q15699 118-204 L144R): as the sequence (Q15699 118-204) above, with L27R counted along it
Sequence of ALX1 (Homo sapiens, UniProt Q15699 118-204, L144V) (Q15699 118-204 L144V): as the sequence (Q15699 118-204) above, with L27V counted along it

Sequence | binding signal (HOXB9 [1]) | binding signal (HOXC9 [2]) | binding signal (HOXB9 [3]) | binding signal (HOXC9 [4]) | binding signal (ALX1 [5]) | binding signal (HOXD13 [6]) | binding signal (HOXC9 [7]) | binding signal (ALX1 [8]) | binding signal (HOXD13 [9]) | binding signal (HOXC10 [10]) | binding signal (HOXD13 [11]) | binding signal (HOXB9 [12]) | binding signal (HOXC9 [13]) | binding signal (ALX1 [14]) | binding signal (HOXC10 [15])
CTATTAAA | 9.97 upbm affinity estimate (log intensity, higher = more binding, comparable within an allelic series) | 12.6 upbm affinity estimate (log intensity, higher = more binding, comparable within an allelic series) | 11.9 upbm affinity estimate (log intensity, higher = more binding, comparable within an allelic series) | 12.8 upbm affinity estimate (log intensity, higher = more binding, comparable within an allelic series) | 9.79 upbm affinity estimate (log intensity, higher = more binding, comparable within an allelic series) | 11 upbm affinity estimate (log intensity, higher = more binding, comparable within an allelic series) | 12.7 upbm affinity estimate (log intensity, higher = more binding, comparable within an allelic series) | 9.81 upbm affinity estimate (log intensity, higher = more binding, comparable within an allelic series) | 12 upbm affinity estimate (log intensity, higher = more binding, comparable within an allelic series) | 11.8 upbm affinity estimate (log intensity, higher = more binding, comparable within an allelic series) | 11.9 upbm affinity estimate (log intensity, higher = more binding, comparable within an allelic series) | 11.6 upbm affinity estimate (log intensity, higher = more binding, comparable within an allelic series) | 11.1 upbm affinity estimate (log intensity, higher = more binding, comparable within an allelic series) | 10.3 upbm affinity estimate (log intensity, higher = more binding, comparable within an allelic series) | –
GCCATAAA | 9.72 upbm affinity estimate (log intensity, higher = more binding, comparable within an allelic series) | 12.7 upbm affinity estimate (log intensity, higher = more binding, comparable within an allelic series) | 12.2 upbm affinity estimate (log intensity, higher = more binding, comparable within an allelic series) | 12.9 upbm affinity estimate (log intensity, higher = more binding, comparable within an allelic series) | – | 10.7 upbm affinity estimate (log intensity, higher = more binding, comparable within an allelic series) | 12.9 upbm affinity estimate (log intensity, higher = more binding, comparable within an allelic series) | – | 11.9 upbm affinity estimate (log intensity, higher = more binding, comparable within an allelic series) | 11.8 upbm affinity estimate (log intensity, higher = more binding, comparable within an allelic series) | 11.7 upbm affinity estimate (log intensity, higher = more binding, comparable within an allelic series) | 11.9 upbm affinity estimate (log intensity, higher = more binding, comparable within an allelic series) | 10.9 upbm affinity estimate (log intensity, higher = more binding, comparable within an allelic series) | – | 12.4 upbm affinity estimate (log intensity, higher = more binding, comparable within an allelic series)
GTCGTAAA | 9.95 upbm affinity estimate (log intensity, higher = more binding, comparable within an allelic series) | 13.1 upbm affinity estimate (log intensity, higher = more binding, comparable within an allelic series) | 12.6 upbm affinity estimate (log intensity, higher = more binding, comparable within an allelic series) | 13.3 upbm affinity estimate (log intensity, higher = more binding, comparable within an allelic series) | – | 10.9 upbm affinity estimate (log intensity, higher = more binding, comparable within an allelic series) | 13 upbm affinity estimate (log intensity, higher = more binding, comparable within an allelic series) | – | 12.3 upbm affinity estimate (log intensity, higher = more binding, comparable within an allelic series) | 12.7 upbm affinity estimate (log intensity, higher = more binding, comparable within an allelic series) | 11.9 upbm affinity estimate (log intensity, higher = more binding, comparable within an allelic series) | 11.9 upbm affinity estimate (log intensity, higher = more binding, comparable within an allelic series) | 11 upbm affinity estimate (log intensity, higher = more binding, comparable within an allelic series) | – | 13.2 upbm affinity estimate (log intensity, higher = more binding, comparable within an allelic series)
ACTATAAA | 9.75 upbm affinity estimate (log intensity, higher = more binding, comparable within an allelic series) | 12.4 upbm affinity estimate (log intensity, higher = more binding, comparable within an allelic series) | 11.7 upbm affinity estimate (log intensity, higher = more binding, comparable within an allelic series) | 12.6 upbm affinity estimate (log intensity, higher = more binding, comparable within an allelic series) | – | 10.9 upbm affinity estimate (log intensity, higher = more binding, comparable within an allelic series) | 12.5 upbm affinity estimate (log intensity, higher = more binding, comparable within an allelic series) | – | 12 upbm affinity estimate (log intensity, higher = more binding, comparable within an allelic series) | 11.4 upbm affinity estimate (log intensity, higher = more binding, comparable within an allelic series) | 11.8 upbm affinity estimate (log intensity, higher = more binding, comparable within an allelic series) | 11.4 upbm affinity estimate (log intensity, higher = more binding, comparable within an allelic series) | 11 upbm affinity estimate (log intensity, higher = more binding, comparable within an allelic series) | – | 12.1 upbm affinity estimate (log intensity, higher = more binding, comparable within an allelic series)
ATAATAAA | 9.88 upbm affinity estimate (log intensity, higher = more binding, comparable within an allelic series) | 12.7 upbm affinity estimate (log intensity, higher = more binding, comparable within an allelic series) | 11.9 upbm affinity estimate (log intensity, higher = more binding, comparable within an allelic series) | 12.7 upbm affinity estimate (log intensity, higher = more binding, comparable within an allelic series) | – | 10.8 upbm affinity estimate (log intensity, higher = more binding, comparable within an allelic series) | 12.7 upbm affinity estimate (log intensity, higher = more binding, comparable within an allelic series) | – | 11.8 upbm affinity estimate (log intensity, higher = more binding, comparable within an allelic series) | 11.9 upbm affinity estimate (log intensity, higher = more binding, comparable within an allelic series) | 11.6 upbm affinity estimate (log intensity, higher = more binding, comparable within an allelic series) | 11.5 upbm affinity estimate (log intensity, higher = more binding, comparable within an allelic series) | 11.2 upbm affinity estimate (log intensity, higher = more binding, comparable within an allelic series) | – | 12.5 upbm affinity estimate (log intensity, higher = more binding, comparable within an allelic series)
AATTTTAT | 9.84 upbm affinity estimate (log intensity, higher = more binding, comparable within an allelic series) | 12.6 upbm affinity estimate (log intensity, higher = more binding, comparable within an allelic series) | 11.9 upbm affinity estimate (log intensity, higher = more binding, comparable within an allelic series) | 12.7 upbm affinity estimate (log intensity, higher = more binding, comparable within an allelic series) | – | 10.7 upbm affinity estimate (log intensity, higher = more binding, comparable within an allelic series) | 12.6 upbm affinity estimate (log intensity, higher = more binding, comparable within an allelic series) | – | – | 11.7 upbm affinity estimate (log intensity, higher = more binding, comparable within an allelic series) | – | 11.6 upbm affinity estimate (log intensity, higher = more binding, comparable within an allelic series) | 11.2 upbm affinity estimate (log intensity, higher = more binding, comparable within an allelic series) | – | 12.3 upbm affinity estimate (log intensity, higher = more binding, comparable within an allelic series)
